# Source: publication PMC7862700, “An all-to-all approach to the identification of sequence-specific readers for epigenetic DNA modifications on cytosine”
# Columns and labels:
# Assay in all cases: DAPPL (digital affinity profiling via proximity ligation, sequencing); 10 mM Tris-HCl pH 7.5, 50 mM NaCl, 1 mM DTT, 4% glycerol, room temperature, 30 min; GST-TFs on glutathione beads, 16-mer random dsDNA library, 0.1% formaldehyde crosslink after washing; high values mean tight binding
# Conditions in all cases: protein: recombinant; tags: N-terminal GST; dsDNA, one strand shown
# ETV1 = ETV1 (Homo sapiens, UniProt P50549 1-477)
# Chain of ETV1 (P50549 whole entry, the tested form may be a part): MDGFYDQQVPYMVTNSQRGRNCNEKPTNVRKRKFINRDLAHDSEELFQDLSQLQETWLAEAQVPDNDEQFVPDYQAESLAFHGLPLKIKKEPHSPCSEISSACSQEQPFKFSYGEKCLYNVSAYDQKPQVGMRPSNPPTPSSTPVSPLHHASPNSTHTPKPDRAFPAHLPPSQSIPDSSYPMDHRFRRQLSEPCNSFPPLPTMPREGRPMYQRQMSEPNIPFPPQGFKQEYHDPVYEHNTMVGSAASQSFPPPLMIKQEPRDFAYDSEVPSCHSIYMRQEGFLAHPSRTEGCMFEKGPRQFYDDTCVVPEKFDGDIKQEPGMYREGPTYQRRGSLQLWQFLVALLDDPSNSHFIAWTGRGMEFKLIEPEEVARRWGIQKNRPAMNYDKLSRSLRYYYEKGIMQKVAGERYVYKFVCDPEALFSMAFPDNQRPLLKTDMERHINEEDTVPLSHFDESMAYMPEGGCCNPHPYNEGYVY
# Outline: (§1)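 GST fusions of human transcription factors were expressed in yeast and captured with glutathione beads. Once given DNA barcodes and pooled alongside a tag-only sample, they were incubated for 30 min at room temperature with 200 nmole of a random double-stranded 16-mer DNA library in Tris/NaCl/DTT/glycerol buffer, then washed, crosslinked (0.1% formaldehyde), proximity-ligated, PCR-amplified and sequenced on an Illumina NextSeq500. The binding signal of each hexamer is its read frequency for a factor divided by its frequency for the tag-only sample.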
# ERF = molecular target: T1, ERF (Homo sapiens, UniProt P50548 1-548)
# T1 sequence: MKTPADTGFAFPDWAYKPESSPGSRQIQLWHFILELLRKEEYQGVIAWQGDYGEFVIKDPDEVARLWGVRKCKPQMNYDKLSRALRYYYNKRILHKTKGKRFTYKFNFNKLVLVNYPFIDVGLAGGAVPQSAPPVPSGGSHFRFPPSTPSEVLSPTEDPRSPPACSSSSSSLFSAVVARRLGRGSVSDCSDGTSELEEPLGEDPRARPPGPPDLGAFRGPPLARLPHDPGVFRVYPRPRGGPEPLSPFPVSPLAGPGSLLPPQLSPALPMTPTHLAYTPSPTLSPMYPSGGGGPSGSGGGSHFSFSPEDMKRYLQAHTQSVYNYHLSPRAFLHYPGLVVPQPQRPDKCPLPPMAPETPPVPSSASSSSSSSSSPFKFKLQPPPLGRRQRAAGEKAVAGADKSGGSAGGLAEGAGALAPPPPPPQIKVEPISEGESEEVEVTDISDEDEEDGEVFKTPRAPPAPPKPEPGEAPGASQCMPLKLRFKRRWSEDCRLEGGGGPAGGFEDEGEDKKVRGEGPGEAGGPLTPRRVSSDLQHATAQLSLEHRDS
# Outline: as §1
# ETV3L = molecular target: T2, ETV3L (Homo sapiens, UniProt Q6ZN32 1-361)
# T2 sequence: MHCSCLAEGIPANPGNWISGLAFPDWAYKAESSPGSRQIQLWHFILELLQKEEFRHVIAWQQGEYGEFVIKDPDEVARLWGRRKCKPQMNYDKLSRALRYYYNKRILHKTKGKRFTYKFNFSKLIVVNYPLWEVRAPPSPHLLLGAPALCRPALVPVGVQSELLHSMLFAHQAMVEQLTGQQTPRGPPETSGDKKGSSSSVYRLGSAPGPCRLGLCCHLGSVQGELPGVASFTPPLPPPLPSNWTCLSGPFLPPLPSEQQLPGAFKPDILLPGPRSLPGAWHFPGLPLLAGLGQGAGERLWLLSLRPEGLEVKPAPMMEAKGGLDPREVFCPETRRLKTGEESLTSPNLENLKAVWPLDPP
# Outline: as §1
# ETS2 = molecular target: T3, ETS2 (Homo sapiens, UniProt P15036 1-469)
# T3 sequence: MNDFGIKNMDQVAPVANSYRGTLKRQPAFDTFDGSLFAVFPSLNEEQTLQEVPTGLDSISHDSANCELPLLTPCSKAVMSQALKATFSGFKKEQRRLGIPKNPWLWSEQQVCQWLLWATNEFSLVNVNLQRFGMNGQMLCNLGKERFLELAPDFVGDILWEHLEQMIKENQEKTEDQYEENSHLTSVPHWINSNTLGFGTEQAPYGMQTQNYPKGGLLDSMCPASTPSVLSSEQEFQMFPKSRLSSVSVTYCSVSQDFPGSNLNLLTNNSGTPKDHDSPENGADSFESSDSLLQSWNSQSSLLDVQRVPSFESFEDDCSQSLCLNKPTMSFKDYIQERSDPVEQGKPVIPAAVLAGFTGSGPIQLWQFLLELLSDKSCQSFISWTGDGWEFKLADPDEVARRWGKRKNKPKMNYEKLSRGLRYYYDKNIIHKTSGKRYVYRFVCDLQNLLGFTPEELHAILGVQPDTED
# Outline: as §1
# SPDEF = molecular target: T4, SPDEF (Homo sapiens, UniProt O95238 1-335)
# T4 sequence: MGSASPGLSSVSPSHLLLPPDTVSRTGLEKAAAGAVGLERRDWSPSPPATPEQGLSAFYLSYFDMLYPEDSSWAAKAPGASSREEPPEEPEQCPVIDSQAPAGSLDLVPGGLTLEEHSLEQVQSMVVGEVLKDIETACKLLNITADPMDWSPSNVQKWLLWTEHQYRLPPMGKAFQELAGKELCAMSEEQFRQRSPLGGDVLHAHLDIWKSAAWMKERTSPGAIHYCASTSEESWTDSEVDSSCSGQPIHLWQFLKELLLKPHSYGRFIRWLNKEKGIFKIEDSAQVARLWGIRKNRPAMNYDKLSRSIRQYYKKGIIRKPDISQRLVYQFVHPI
# Outline: as §1
# ETV7 = molecular target: T5, ETV7 (Homo sapiens, UniProt Q9Y603 1-341)
# T5 sequence: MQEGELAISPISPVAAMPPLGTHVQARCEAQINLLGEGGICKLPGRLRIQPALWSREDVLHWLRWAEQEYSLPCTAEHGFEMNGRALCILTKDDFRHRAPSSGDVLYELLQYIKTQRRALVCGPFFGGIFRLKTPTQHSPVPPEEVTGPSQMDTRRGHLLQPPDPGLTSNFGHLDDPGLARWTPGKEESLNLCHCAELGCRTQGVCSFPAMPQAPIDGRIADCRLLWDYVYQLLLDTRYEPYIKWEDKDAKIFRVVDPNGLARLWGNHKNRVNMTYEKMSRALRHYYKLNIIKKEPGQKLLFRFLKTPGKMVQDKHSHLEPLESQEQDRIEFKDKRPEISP
# Outline: as §1
# ELF5 = molecular target: T6, ELF5 (Homo sapiens, UniProt Q9UKW6-2 1-255)
# T6 sequence: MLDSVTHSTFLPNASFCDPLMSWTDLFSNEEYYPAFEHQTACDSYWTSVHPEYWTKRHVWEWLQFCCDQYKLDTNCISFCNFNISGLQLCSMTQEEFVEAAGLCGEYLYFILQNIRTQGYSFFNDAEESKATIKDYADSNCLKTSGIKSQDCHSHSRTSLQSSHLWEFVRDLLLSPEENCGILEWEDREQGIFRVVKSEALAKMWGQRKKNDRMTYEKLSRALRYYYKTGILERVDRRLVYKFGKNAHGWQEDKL
# Outline: as §1
# ETV3 = molecular target: T7, ETV3 (Homo sapiens, UniProt P41162-2 1-143)
# T7 sequence: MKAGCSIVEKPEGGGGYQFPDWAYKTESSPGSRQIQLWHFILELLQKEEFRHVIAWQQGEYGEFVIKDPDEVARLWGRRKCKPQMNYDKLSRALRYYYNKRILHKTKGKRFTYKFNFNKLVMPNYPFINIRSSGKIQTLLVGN
# Outline: as §1
# ETV6 = ETV6 (Homo sapiens, UniProt P41212 1-452)
# Chain of ETV6 (P41212 whole entry): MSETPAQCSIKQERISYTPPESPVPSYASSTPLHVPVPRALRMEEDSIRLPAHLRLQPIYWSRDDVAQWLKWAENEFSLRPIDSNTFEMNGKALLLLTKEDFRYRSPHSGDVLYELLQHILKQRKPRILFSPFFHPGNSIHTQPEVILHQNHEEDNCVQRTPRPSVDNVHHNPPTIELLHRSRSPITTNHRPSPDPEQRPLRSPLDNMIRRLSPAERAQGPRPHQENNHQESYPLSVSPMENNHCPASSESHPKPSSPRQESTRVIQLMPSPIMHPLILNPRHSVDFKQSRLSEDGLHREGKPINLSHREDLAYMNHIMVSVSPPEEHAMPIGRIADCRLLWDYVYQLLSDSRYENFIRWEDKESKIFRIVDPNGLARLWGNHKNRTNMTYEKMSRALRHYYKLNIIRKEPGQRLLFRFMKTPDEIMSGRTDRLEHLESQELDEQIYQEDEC
# Outline: as §1
sequence,measurement,setting,value
TCGATT,binding signal,ETV1,"1.14 fold enrichment (6-mer frequency, TF over GST control)"
same,binding signal,ERF,"1.01 fold enrichment (6-mer frequency, TF over GST control)"
same,binding signal,ETV3L,"1.06 fold enrichment (6-mer frequency, TF over GST control)"
same,binding signal,ETS2,"1.16 fold enrichment (6-mer frequency, TF over GST control)"
same,binding signal,SPDEF,"1.05 fold enrichment (6-mer frequency, TF over GST control)"
same,binding signal,ETV7,"1.04 fold enrichment (6-mer frequency, TF over GST control)"
same,binding signal,ELF5,"1.03 fold enrichment (6-mer frequency, TF over GST control)"
same,binding signal,ETV3,"1.01 fold enrichment (6-mer frequency, TF over GST control)"
same,binding signal,ETV6,"1.04 fold enrichment (6-mer frequency, TF over GST control)"
